Experimental data reported in PubChem BioAssay (NCI).
Compounds without any hit were thinned out: in the full panel of roughly 83,000, 20% have a hit.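 Interpretation: 100, growth as untreated; towards 0, rising growth inhibition; 0, no net growth; 0 to -100, cell death. Compounds scoring below 10 were considered active.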 Unmarked numbers belong to inactive results. Active and inactive are the calls of the source.

These compounds were tested on SW-620 colon (assay: NCI-60 one-dose screen, 48 h (100 = growth as untreated, 0 = no growth, -100 = all killed)). Conditions: 10 µM unless noted.

In order of falling growth:
1. O=C1N/C(=C\c2ccccc2)c2ncccc21  113%
2. COc1cc(C(=O)N(C(C)C)C2CCCCC2)cc(OC)c1OC  107%
3. COc1ccc(C2OCC(C)(C)CO2)cc1OC  106%
4. FC(F)(F)c1cc(CNc2ncc(Br)c(Cl)n2)cc(C(F)(F)F)c1  105%
5. C(=C\c1ccccc1)/CN1CCN(C(c2ccccc2)c2ccccc2)CC1  90.3%
6. CCC12CCC3c4ccc(O)cc4CCC3C1CC(O)C2O (centres undefined)  43%

With `COc1cc(/C=C/C(=O)C(=Cc2ccc(F)c(F)c2)C(=O)/C=C/c2ccc(O)c(OC)c2)ccc1O` the growth was -44.7% (active).

What follows are compounds tested on MCF7 breast in the same assay as above. Conditions: 10 µM unless noted.

In order of falling growth:
1. COc1ccc(C2OCC(C)(C)CO2)cc1OC  104%
2. CN1CCN(C(=O)OCCOCCOC(=O)N2CCN(C)CC2)CC1  102%
3. O=C1c2cc(S(=O)(=O)O)ccc2C(=O)c2c1cccc2[N+](=O)[O-]  101%
4. CSc1ccc(OC(C)=O)cc1C  100%
5. COc1ccc(Sc2ccc3[nH]c(=O)nc(N)c3c2)cc1  100%
6. COC1(OC)C2(Cl)C=C(c3ccccc3)C1(Cl)C(Cl)=C2Cl (centres undefined)  99.2%
7. O=c1nc(NO)[nH]c(=O)n1Cc1ccccc1  98.9%
8. NS(=O)(=O)c1cc(Br)c2c(c1)S(=O)(=O)NCN2  97.4%
9. Clc1ccccc1Nc1ccc2nnc(-c3ccncc3)n2n1  95.9%
10. FC(F)(F)c1cc(CNc2ncc(Br)c(Cl)n2)cc(C(F)(F)F)c1  95.7%
11. COc1ccc(OC2=C(C#N)C(=N)N3c4ccccc4Sc4ccccc4C3N2)cc1 (centres undefined)  95.6%
12. Cc1ccc2nc(NC(=O)CSC(=S)N3CCN(C)CC3)sc2c1  93%
13. C(=C\c1ccccc1)/CN1CCN(C(c2ccccc2)c2ccccc2)CC1  92.4%
14. O=c1oc2ccccc2cc1-c1csc(N/N=C/c2cc3ccccc3nc2Cl)n1  90.7%
15. Cc1ccc(N=c2nc3sc4c(C)ccc(C)c4n3c(N)c2C#N)cc1  88.3%
16. COc1ccc(OC)c2ncccc12  84.8%
17. Oc1cccc(Nc2nc(-c3ccccn3)cs2)c1  84.1%
18. CSc1nnc(-c2sc3nnc(-c4ccccc4)c(-c4ccccc4)c3c2O)o1  83.5%
19. Cc1nn2c(-c3nc4ccc(Cl)cc4[nH]3)c(-c3ccc(F)cc3)nc2s1  81.2%
20. O=C1N/C(=C\c2ccccc2)c2ncccc21  80%
21. CCC12CCC3c4ccc(O)cc4CCC3C1CC(O)C2O (centres undefined)  75.5%
22. Cc1nc2cc(Nc3nc(NCCN)nc(Nc4ccc(F)cc4)n3)ccc2n1Cc1ccccc1  68.8%
23. CC[Si](CC)(CC)OC1[C@@H](O[Si](CC)(CC)CC)[C@@H](CNC(=O)NC)O[C@H]1n1cnc2c(NC(=O)Nc3ccccc3)ncnc21 (some centres undefined)  61.6%
24. COc1ccc(-c2c3c(N)c4c(nc3nc3c2c(C)nn3-c2ccccc2)CCCC4)cc1  58.5%
25. COc1cc(/C=C/C(=O)C(=Cc2ccc(F)c(F)c2)C(=O)/C=C/c2ccc(O)c(OC)c2)ccc1O  35.8%
26. Cc1nc2cc(Nc3nc(Nc4ccc(F)cc4)nc(-c4cccs4)n3)ccc2n1Cc1ccccc1  32.9%
27. COc1cc(-c2nc(Nc3nc4ccccc4[nH]3)nc(N)c2C#N)cc(OC)c1OC  30.9%
28. COc1ccc(Nc2[nH]n(C3=Nc4ccccc4Sc4ccccc43)c(=O)c2C#N)cc1  30.7%
29. CN1CCc2c(c3ccccc3c3ccccc23)C1  26.4%

In the case of `COc1cc(CNCCN2C(=O)c3ccc4c5c(ccc(c35)C2=O)C(=O)N(CCNCc2cc(OC)c(OC)c(OC)c2)C4=O)cc(OC)c1OC`, the growth is reported as -59.4% (active).
`O=C(c1ccc2ncc(-c3nc(NC4CC4)ncc3F)n2c1)N1CCOCC1` was tested, and the growth was 5.99% (active).
`O=C(COc1cccc(/C=C2\COc3ccccc3C2=O)c1)c1ccccc1` was tested, and the growth was 7.63% (active).
`CCN(CC)CCCNc1ccc(C)c2sc3ccccc3c(=O)c12` was tested, and the growth was -67.1% (active).
In the case of `CCC(C)[C@H]1O[C@]2(CC[C@@H]1C)C[C@@H]1C[C@@H](C/C=C(\C)[C@@H](OC3C[C@H](OC)C(O[C@H]4C[C@H](OC)[C@@H](O)[C@H](C)O4)[C@H](C)O3)[C@@H](C)/C=C/C=C3\CO[C@@H]4[C@H](O)C(C)=C[C@@H](C(=O)O1)[C@]34O)O2` (some centres undefined), the growth is reported as 6.74% (active).
With `O=C1/C(=C/c2ccc(F)cc2)CN(Cc2cn(CCNc3ccnc4cc(Cl)ccc34)nn2)C/C1=C\c1ccc(F)cc1` the growth was -79.6% (active).
`CCCN1CCN(c2ccc3nc(-c4ccc5nc(-c6ccc(C(F)(F)F)cc6)[nH]c5c4)[nH]c3c2)CC1` was tested, and the growth was -77% (active).
`CC1SC(c2ccc(Cl)cc2)N(CCc2cccs2)C1=O` (centres undefined) was tested, and the growth was 2.74% (active).
